# Legend:
# Test in all cases: DAPPL (digital affinity profiling via proximity ligation, sequencing); 10 mM Tris-HCl pH 7.5, 50 mM NaCl, 1 mM DTT, 4% glycerol, room temperature, 30 min; GST-TFs on glutathione beads, 16-mer random dsDNA library, 0.1% formaldehyde crosslink after washing; high values mean tight binding
# [1] = target: T1, FEV (Homo sapiens, UniProt Q99581 1-238); settings: protein: recombinant; tags: N-terminal GST; dsDNA, one strand shown
# T1 sequence: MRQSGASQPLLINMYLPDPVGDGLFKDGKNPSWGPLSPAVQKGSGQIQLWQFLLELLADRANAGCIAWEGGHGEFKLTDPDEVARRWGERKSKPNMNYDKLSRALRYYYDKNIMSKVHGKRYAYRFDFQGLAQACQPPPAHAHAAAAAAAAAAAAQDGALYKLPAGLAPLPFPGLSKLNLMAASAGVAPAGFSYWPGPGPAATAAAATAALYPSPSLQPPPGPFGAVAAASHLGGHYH
# Outline: (§1)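 After expression in yeast as GST fusions, human transcription factors were bound to glutathione beads, DNA-barcoded and mixed with a tag-only sample. The pools were incubated with 200 nmole of a 16-mer random double-stranded DNA library in Tris/NaCl/DTT/glycerol buffer (30 min, room temperature), washed and crosslinked with 0.1% formaldehyde. Proximity ligation with BsaI/T4 ligase ran for 1 h at 37 °C, before PCR amplification and sequencing on an Illumina NextSeq500. Binding signal is a hexamer's read frequency for a factor divided by its frequency for the tag-only sample.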
# [2] = target: ETV5 (Homo sapiens, UniProt P41161 1-510); settings: protein: recombinant; tags: N-terminal GST; dsDNA, one strand shown
# Outline: as §1
# [3] = target: HSF1 (Homo sapiens, UniProt Q00613 1-529); settings: protein: recombinant; tags: N-terminal GST; chain copies: 3; dsDNA, one strand shown
# Outline: as §1
# [4] = target: T2, SPIC (Homo sapiens, UniProt Q8N5J4 1-248); settings: protein: recombinant; tags: N-terminal GST; dsDNA, one strand shown
# T2 sequence: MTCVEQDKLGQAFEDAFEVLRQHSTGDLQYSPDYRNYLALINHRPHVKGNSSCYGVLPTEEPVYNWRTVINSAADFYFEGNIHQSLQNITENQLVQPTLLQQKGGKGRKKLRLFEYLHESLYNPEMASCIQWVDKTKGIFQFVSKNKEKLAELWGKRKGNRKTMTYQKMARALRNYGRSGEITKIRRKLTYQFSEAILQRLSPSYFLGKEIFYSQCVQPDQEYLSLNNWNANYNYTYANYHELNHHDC
# Outline: as §1
# [5] = target: ELF4 (Homo sapiens, UniProt Q99607 1-663); settings: protein: recombinant; tags: N-terminal GST; dsDNA, one strand shown
# Outline: as §1
# [6] = target: T3, ELK4 (Homo sapiens, UniProt P28324-2 1-405); settings: protein: recombinant; tags: N-terminal GST; dsDNA, one strand shown
# T3 sequence: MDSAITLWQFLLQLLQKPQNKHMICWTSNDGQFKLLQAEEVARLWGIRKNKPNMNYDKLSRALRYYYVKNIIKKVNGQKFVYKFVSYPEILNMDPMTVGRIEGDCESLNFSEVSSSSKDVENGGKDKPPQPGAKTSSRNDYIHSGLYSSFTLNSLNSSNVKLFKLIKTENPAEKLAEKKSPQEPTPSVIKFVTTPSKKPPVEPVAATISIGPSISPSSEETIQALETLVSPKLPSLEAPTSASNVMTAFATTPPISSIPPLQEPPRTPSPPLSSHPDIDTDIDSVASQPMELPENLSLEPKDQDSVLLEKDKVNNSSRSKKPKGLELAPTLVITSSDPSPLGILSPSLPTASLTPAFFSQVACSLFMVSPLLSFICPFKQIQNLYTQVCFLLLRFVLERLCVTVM
# Outline: as §1
# [7] = target: T4, ETV2 (Homo sapiens, UniProt O00321 1-342); settings: protein: recombinant; tags: N-terminal GST; dsDNA, one strand shown
# T4 sequence: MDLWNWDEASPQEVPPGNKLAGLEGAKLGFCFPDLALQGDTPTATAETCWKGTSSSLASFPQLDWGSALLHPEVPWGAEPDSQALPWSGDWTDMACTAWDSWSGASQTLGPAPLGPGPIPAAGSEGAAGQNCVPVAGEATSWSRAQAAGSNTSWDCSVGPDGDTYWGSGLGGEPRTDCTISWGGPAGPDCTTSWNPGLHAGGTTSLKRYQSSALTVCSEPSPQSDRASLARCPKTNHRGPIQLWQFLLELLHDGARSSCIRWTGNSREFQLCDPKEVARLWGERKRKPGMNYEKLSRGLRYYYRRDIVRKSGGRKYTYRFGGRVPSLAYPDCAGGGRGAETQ
# Outline: as §1
# [8] = target: T5, ELF3 (Homo sapiens, UniProt P78545 1-371); settings: protein: recombinant; tags: N-terminal GST; dsDNA, one strand shown
# T5 sequence: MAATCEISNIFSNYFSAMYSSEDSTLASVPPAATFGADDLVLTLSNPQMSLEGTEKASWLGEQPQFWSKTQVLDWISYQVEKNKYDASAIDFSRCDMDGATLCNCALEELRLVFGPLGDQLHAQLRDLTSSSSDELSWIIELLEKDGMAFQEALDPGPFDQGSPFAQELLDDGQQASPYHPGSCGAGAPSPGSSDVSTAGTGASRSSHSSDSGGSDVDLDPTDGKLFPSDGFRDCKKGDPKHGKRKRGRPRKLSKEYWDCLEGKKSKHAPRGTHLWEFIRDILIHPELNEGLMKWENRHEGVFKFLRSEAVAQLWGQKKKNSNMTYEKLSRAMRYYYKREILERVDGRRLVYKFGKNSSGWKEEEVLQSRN
# Outline: as §1
# [9] = target: CRX (Homo sapiens, UniProt O43186 1-299); settings: protein: recombinant; tags: N-terminal GST; dsDNA, one strand shown
# Outline: as §1
# [10] = target: ETV1 (Homo sapiens, UniProt P50549 1-477); settings: protein: recombinant; tags: N-terminal GST; dsDNA, one strand shown
# Outline: as §1
# [11] = target: T6, ERF (Homo sapiens, UniProt P50548 1-548); settings: protein: recombinant; tags: N-terminal GST; dsDNA, one strand shown
# T6 sequence: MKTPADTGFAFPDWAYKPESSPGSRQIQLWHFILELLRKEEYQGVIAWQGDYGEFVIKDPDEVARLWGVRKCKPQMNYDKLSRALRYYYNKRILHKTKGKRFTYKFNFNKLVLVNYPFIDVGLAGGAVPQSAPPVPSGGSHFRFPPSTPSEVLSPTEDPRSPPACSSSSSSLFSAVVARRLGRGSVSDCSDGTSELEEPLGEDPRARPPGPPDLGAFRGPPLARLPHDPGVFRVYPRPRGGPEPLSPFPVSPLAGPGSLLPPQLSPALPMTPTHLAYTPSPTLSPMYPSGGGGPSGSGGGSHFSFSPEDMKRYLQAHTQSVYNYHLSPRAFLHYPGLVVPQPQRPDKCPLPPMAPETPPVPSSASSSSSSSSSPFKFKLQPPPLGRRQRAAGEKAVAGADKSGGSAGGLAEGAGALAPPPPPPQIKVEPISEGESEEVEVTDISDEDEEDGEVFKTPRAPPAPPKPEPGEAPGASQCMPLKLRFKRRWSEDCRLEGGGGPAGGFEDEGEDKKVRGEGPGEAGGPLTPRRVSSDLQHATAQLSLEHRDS
# Outline: as §1
# [12] = target: T7, ETV3L (Homo sapiens, UniProt Q6ZN32 1-361); settings: protein: recombinant; tags: N-terminal GST; dsDNA, one strand shown
# T7 sequence: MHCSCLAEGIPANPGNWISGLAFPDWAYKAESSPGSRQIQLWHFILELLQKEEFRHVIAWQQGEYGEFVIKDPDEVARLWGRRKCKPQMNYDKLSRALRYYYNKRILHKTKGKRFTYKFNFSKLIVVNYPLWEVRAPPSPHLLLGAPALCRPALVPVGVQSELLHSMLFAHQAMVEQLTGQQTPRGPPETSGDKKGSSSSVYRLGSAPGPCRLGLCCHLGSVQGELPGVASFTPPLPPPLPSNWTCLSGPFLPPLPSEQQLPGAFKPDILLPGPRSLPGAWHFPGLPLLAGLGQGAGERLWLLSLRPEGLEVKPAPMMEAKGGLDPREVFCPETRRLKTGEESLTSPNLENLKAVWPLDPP
# Outline: as §1
# [13] = target: T8, ETS2 (Homo sapiens, UniProt P15036 1-469); settings: protein: recombinant; tags: N-terminal GST; dsDNA, one strand shown
# T8 sequence: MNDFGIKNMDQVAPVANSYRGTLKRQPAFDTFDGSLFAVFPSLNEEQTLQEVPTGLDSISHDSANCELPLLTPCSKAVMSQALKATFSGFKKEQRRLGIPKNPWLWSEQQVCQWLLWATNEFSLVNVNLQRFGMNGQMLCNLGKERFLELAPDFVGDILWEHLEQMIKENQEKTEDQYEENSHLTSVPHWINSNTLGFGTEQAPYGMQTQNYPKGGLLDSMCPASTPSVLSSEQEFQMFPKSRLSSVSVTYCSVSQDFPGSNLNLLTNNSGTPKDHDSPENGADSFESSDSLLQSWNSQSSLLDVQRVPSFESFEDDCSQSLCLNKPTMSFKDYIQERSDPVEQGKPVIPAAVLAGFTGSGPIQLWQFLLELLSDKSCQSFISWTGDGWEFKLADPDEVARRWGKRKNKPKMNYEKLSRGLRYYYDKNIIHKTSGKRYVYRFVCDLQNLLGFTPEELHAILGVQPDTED
# Outline: as §1
# [14] = target: T9, SPDEF (Homo sapiens, UniProt O95238 1-335); settings: protein: recombinant; tags: N-terminal GST; dsDNA, one strand shown
# T9 sequence: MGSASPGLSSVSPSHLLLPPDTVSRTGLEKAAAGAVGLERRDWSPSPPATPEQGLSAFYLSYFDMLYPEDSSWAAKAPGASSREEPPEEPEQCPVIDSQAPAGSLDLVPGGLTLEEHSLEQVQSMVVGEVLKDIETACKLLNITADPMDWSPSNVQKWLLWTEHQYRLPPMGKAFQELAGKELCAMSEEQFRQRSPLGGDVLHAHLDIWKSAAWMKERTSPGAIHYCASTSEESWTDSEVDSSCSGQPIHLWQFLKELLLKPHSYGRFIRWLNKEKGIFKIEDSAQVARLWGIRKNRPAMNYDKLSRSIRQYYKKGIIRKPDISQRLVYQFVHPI
# Outline: as §1
# [15] = target: T10, ETV7 (Homo sapiens, UniProt Q9Y603 1-341); settings: protein: recombinant; tags: N-terminal GST; dsDNA, one strand shown
# T10 sequence: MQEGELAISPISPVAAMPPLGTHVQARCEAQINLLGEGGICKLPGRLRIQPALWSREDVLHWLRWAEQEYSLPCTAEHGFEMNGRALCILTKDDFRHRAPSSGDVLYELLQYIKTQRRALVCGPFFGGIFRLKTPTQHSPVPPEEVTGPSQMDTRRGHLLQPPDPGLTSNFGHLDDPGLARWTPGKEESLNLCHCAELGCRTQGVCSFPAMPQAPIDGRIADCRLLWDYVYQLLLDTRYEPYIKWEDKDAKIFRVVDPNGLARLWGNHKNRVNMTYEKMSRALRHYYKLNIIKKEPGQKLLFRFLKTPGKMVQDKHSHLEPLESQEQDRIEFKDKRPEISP
# Outline: as §1
# [16] = target: T11, ELF5 (Homo sapiens, UniProt Q9UKW6-2 1-255); settings: protein: recombinant; tags: N-terminal GST; dsDNA, one strand shown
# T11 sequence: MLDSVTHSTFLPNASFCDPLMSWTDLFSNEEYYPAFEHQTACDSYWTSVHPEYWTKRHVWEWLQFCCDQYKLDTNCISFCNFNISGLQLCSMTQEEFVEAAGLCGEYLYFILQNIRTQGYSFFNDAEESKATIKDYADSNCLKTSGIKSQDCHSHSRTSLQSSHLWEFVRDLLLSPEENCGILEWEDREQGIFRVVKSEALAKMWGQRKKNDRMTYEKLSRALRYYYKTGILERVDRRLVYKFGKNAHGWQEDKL
# Outline: as §1
# [17] = target: T12, ETV3 (Homo sapiens, UniProt P41162-2 1-143); settings: protein: recombinant; tags: N-terminal GST; dsDNA, one strand shown
# T12 sequence: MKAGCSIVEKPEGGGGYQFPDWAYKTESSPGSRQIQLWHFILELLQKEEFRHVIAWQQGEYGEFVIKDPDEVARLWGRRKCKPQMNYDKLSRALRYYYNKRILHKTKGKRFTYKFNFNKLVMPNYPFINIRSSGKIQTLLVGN
# Outline: as §1
# [18] = target: ETV6 (Homo sapiens, UniProt P41212 1-452); settings: protein: recombinant; tags: N-terminal GST; dsDNA, one strand shown
# Outline: as §1
# Chain of ETV1 (P50549 whole entry): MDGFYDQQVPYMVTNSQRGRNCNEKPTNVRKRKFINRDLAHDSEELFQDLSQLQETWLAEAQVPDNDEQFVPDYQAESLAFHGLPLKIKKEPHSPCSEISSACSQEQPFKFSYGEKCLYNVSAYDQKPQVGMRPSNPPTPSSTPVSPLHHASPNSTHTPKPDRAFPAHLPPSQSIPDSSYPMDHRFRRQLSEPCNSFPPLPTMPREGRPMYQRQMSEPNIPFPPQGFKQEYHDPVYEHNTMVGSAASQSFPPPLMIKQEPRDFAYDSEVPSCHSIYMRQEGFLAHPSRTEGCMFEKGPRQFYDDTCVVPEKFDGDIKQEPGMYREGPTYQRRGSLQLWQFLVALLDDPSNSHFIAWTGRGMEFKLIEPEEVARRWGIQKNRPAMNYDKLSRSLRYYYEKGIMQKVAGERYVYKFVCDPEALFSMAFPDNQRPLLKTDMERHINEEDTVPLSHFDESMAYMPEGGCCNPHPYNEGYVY
# Chain of ETV5 (P41161 whole entry): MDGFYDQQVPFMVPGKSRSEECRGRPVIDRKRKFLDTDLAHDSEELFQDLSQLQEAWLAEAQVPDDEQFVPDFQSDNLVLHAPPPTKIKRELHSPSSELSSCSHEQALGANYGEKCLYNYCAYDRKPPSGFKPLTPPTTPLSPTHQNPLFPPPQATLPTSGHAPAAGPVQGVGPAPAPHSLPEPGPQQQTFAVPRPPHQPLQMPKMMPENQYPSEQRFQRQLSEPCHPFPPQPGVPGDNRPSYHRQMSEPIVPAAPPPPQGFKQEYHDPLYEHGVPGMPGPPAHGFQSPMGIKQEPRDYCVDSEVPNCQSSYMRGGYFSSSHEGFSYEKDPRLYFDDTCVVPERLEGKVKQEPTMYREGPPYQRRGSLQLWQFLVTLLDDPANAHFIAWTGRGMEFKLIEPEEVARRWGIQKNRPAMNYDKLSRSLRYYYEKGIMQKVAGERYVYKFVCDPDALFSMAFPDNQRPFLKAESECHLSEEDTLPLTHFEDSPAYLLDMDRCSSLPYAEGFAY
# Chain of ELF4 (Q99607 whole entry): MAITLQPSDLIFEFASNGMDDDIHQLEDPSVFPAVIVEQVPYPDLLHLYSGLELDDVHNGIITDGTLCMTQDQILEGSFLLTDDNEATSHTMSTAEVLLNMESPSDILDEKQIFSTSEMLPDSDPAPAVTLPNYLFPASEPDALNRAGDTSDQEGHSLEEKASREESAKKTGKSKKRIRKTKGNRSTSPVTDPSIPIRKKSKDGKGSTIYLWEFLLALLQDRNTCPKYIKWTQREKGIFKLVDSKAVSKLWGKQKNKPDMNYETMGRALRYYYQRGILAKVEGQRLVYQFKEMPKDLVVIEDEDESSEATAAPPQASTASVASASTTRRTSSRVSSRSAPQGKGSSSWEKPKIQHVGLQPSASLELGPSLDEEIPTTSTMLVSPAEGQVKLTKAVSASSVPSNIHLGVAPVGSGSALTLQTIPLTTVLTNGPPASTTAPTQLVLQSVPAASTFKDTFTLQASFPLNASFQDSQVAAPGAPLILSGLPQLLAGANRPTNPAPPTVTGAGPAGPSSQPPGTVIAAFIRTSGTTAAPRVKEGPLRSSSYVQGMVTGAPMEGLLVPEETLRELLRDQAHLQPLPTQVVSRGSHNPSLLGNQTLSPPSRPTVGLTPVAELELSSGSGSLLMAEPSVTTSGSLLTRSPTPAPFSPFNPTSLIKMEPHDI
# Chain of CRX (O43186 whole entry): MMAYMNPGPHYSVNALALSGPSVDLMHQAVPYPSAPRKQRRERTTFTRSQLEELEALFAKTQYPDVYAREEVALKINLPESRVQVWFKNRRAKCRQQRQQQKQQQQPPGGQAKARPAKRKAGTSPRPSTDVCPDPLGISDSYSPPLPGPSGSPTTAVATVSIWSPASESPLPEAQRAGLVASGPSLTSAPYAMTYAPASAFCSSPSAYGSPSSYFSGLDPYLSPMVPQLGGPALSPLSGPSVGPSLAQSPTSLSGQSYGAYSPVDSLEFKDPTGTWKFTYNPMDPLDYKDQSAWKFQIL
# Chain of ETV6 (P41212 whole entry): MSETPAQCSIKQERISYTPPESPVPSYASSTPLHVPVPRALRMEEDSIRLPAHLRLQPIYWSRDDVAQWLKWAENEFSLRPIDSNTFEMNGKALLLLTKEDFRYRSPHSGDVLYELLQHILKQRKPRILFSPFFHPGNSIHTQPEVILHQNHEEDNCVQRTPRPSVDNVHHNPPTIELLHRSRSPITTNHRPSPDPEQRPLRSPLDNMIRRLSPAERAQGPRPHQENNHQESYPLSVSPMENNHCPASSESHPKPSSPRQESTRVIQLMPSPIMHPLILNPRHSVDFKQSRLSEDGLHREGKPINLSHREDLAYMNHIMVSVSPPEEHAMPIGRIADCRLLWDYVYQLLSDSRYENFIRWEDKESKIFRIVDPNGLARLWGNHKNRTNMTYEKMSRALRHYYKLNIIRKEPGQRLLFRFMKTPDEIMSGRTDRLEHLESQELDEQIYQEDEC
# Chain of HSF1 (Q00613 whole entry): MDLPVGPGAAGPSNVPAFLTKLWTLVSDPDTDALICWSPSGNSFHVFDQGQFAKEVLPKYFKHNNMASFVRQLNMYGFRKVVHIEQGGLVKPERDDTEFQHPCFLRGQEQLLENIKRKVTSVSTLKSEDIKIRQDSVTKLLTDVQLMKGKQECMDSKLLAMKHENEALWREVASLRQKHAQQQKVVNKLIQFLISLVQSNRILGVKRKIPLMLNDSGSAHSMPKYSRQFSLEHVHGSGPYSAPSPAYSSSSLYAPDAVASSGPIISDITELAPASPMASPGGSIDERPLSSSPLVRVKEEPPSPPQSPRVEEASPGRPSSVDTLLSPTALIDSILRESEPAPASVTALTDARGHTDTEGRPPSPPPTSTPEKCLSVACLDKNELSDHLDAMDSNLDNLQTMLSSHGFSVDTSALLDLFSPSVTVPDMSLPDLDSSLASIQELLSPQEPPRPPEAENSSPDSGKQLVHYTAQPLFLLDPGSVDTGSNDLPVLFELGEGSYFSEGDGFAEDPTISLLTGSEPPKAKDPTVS
sequence,measurement,setting,value
AATCTA,binding signal,[1],"1.15 fold enrichment (6-mer frequency, TF over GST control)"
same,binding signal,[2],"1.12 fold enrichment (6-mer frequency, TF over GST control)"
same,binding signal,[3],"1.87 fold enrichment (6-mer frequency, TF over GST control)"
same,binding signal,[4],"1.1 fold enrichment (6-mer frequency, TF over GST control)"
same,binding signal,[5],"1.14 fold enrichment (6-mer frequency, TF over GST control)"
same,binding signal,[6],"1.07 fold enrichment (6-mer frequency, TF over GST control)"
same,binding signal,[7],"1.09 fold enrichment (6-mer frequency, TF over GST control)"
same,binding signal,[8],"1.04 fold enrichment (6-mer frequency, TF over GST control)"
same,binding signal,[9],"1.92 fold enrichment (6-mer frequency, TF over GST control)"
same,binding signal,[10],"1.21 fold enrichment (6-mer frequency, TF over GST control)"
same,binding signal,[11],"1.25 fold enrichment (6-mer frequency, TF over GST control)"
same,binding signal,[12],"1.08 fold enrichment (6-mer frequency, TF over GST control)"
same,binding signal,[13],"1.16 fold enrichment (6-mer frequency, TF over GST control)"
same,binding signal,[14],"1.02 fold enrichment (6-mer frequency, TF over GST control)"
same,binding signal,[15],"1.13 fold enrichment (6-mer frequency, TF over GST control)"
same,binding signal,[16],"1.1 fold enrichment (6-mer frequency, TF over GST control)"
same,binding signal,[17],"1.05 fold enrichment (6-mer frequency, TF over GST control)"
same,binding signal,[18],"1.09 fold enrichment (6-mer frequency, TF over GST control)"

# Reference: publication PMC7862700, “An all-to-all approach to the identification of sequence-specific readers for epigenetic DNA modifications on cytosine”
